PubChem BioAssay (Tox21)
Results filed as inconclusive are left out. Activity calls are given as the source filed them. Unless noted, calls follow the shape of the full dose curve.

How the values were obtained:
[1] = Nuclear factor erythroid 2-related factor 2/antioxidant responsive element (Nrf2/ARE) small molecule agonists: qHTS cell viability counter screen in human keratinocytes (AID 1919968; active = well fitted curve in the direction sought with a large enough effect in the repeat runs; an effect the other way counts as inactive or inconclusive; also: nearly all actives have a fitted effect of over 55% in size)
How it was run: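 KeratinoSens cells (HaCaT keratinocytes stably carrying an ARE-luciferase reporter) were seeded at 1,500 cells/well and rested 5 h at 37 C/5% CO2. They were then exposed to compounds in DMSO for 23 h. Viability was read by CellTiter-Fluor fluorescence after 1 h.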

[2] = Nuclear factor erythroid 2-related factor 2/antioxidant responsive element (Nrf2/ARE) small molecule agonists: luciferase reporter gene qHTS assay in human keratinocytes (AID 1919969); also: nearly all actives have a fitted effect of over 35% in size
[3] = target: Gonadotropin-releasing hormone receptor (Homo sapiens) (UniProt P30968); assay: Human gonadotropin-releasing hormone receptor (GnRHR) small molecule agonists, calcium flux assay in GnRHR-HEK293 cells (AID 1920063); also: nearly all actives have a fitted effect of over 35% in size
Gonadotropin-releasing hormone receptor (Homo sapiens), sequence (P30968 whole entry, looked up): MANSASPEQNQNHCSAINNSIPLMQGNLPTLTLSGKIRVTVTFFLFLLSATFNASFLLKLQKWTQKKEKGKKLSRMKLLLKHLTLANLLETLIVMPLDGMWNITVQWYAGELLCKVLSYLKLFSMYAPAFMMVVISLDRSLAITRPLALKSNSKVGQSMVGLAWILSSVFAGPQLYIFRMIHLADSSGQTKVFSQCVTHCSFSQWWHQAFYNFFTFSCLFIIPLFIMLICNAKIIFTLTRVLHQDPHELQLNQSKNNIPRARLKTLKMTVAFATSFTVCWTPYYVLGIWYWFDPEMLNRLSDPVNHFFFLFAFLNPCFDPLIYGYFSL
How it was run: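 HEK293 cells stably expressing human GnRHR were plated 18 h at 37 °C, loaded with calcium dye 1 h at 37 °C, then given compound in agonist mode; fluorescence (Ex/Em 480/540) read kinetically for 3 min at 1 s intervals.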

[4] = target: KiSS-1 receptor (Homo sapiens) (UniProt Q969F8); assay: Human kisspeptin (KISS1R) small molecule agonists, calcium flux assay in KISS1R-HEK293 cells (AID 1920064; active = well fitted curve in the direction sought with a large enough effect in the repeat runs; an effect the other way counts as inactive or inconclusive)
KiSS-1 receptor (Homo sapiens), sequence (Q969F8 whole entry, looked up): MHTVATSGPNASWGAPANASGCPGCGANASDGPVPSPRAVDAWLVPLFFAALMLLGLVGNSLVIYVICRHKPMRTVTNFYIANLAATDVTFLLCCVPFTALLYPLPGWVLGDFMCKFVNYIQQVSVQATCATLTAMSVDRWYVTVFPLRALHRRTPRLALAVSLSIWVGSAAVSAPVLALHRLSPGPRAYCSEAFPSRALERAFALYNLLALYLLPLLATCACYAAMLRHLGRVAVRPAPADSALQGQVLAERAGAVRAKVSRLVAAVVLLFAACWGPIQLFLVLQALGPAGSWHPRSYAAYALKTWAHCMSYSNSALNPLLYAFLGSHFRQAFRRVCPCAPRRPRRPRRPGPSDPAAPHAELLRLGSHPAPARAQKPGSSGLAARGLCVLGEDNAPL
How it was run: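 HEK293 cells stably expressing human KISS1R were plated 18 h at 37 °C, loaded with calcium dye for 1 h at 37 °C, then given compound by pin tool. Fluorescence (Ex/Em 480/540) was read kinetically for 3 min.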

[5] = G protein-coupled receptor (GPCR) small molecule agonists, calcium flux assay: HEK293 wild type cell line counter screen (AID 1920065)
How it was run: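 Cells were plated and cultured 18 h at 37 C/5% CO2, then loaded with calcium dye for 1 h at 37 C. Compounds in DMSO were pin-transferred in agonist mode, and fluorescence (Ex/Em 480/540) was read kinetically for 3 min at 1 s intervals.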

[6] = p53 small molecule agonists, cell-based qHTS assay with human liver microsomes: qHTS cell viability counter screen (AID 1963579); also: nearly all actives have a fitted effect of over 45% in size
How it was run: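 Metabolic activation used human liver microsomes and NADPH, both 0.5 mg/mL final, over 16 hours at 37 C on p53RE-bla cells (4,000/well). Cytotoxicity measured by CellTiter-Glo luminescence, 30 min at room temperature.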

[7] = p53 small molecule agonists, cell-based qHTS assay with rat liver microsomes: qHTS cell viability counter screen (AID 1963580); also: nearly all actives have a fitted effect of over 45% in size
How it was run: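 In HCT-116 cells carrying a p53 response element-bla reporter, compounds were metabolically activated in situ by rat liver microsomes with NADPH over 16 h. Cell ATP content then served as the cytotoxicity measure.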

[8] = p53 small molecule agonists, cell-based qHTS assay: qHTS cell viability counter screen (AID 1963581); also: nearly all actives have a fitted effect of over 45% in size
How it was run: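 p53RE-bla HCT-116 cells were exposed to compounds for 16 h at 37 C; after the beta-lactamase FRET read in the same wells, CellTiter-Glo was added and luminescence (intracellular ATP) read after 30 min at room temperature.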

[9] = target: 5-hydroxytryptamine receptor 2A (Homo sapiens) (UniProt P28223); assay: 5-hydroxytryptamine receptor 2A (HTR2A) small molecule antagonists, cell-based qHTS assay (AID 1963586); also: nearly all actives have a fitted effect of over 45% in size
5-hydroxytryptamine receptor 2A (Homo sapiens), sequence (P28223 whole entry, looked up): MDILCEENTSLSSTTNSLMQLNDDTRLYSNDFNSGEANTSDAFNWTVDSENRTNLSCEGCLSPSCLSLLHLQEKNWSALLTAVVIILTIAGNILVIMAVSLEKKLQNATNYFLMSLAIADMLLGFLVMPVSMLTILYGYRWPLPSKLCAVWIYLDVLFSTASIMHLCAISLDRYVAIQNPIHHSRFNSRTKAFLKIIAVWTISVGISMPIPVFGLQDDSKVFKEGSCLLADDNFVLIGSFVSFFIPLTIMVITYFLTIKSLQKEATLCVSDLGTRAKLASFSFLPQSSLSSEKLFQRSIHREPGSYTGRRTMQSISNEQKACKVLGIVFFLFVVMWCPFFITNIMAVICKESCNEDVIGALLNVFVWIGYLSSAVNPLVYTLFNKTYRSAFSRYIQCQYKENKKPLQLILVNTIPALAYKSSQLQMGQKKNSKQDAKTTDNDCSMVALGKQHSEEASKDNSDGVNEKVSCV
How it was run: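 Antagonist-mode intracellular calcium assay: DOI (4 nM) added after 5 min compound pre-incubation at room temperature to dye-loaded HTR2A-CHO cells. Fluorescence followed for 3 min, sampled every second.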

[10] = target: 5-hydroxytryptamine receptor 2A (Homo sapiens) (UniProt P28223); assay: 5-hydroxytryptamine receptor 2A (HTR2A) small molecule agonists, cell-based qHTS assay (AID 1963587); also: nearly all actives have a fitted effect of over 30% in size
How it was run: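 HTR2A-CHO cells, plated 18 h at 37 C/5% CO2, dye-loaded 1 h at 37 C; compounds in DMSO added by pin tool (agonist mode). Intracellular calcium flux read as kinetic fluorescence on FDSS over 2 min at 1 s intervals.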

[11] = target: Muscarinic acetylcholine receptor M1 (Homo sapiens) (UniProt P11229); assay: Cholinergic receptor muscarinic 1 (CHRM1) small molecule antagonists, cell-based qHTS assay (AID 1963588); also: nearly all actives have a fitted effect of over 40% in size
Muscarinic acetylcholine receptor M1 (Homo sapiens), sequence (P11229 whole entry, looked up): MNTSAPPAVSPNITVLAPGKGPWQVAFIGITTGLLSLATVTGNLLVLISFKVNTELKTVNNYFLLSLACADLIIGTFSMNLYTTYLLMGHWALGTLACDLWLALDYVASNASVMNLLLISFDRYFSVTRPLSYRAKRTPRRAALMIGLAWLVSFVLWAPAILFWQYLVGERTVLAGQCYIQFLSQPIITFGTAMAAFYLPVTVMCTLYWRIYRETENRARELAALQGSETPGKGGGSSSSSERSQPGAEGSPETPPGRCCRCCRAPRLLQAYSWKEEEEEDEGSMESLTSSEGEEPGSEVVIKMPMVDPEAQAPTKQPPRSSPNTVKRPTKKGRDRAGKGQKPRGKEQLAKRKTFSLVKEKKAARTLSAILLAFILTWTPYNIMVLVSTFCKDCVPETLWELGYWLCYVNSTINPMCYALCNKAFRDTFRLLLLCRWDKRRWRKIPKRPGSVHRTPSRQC
How it was run: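 CHRM1-CHO calcium-flux assay, antagonist mode. Cells were seeded 18 h, dye-loaded 1 h at 37 C and given compound for 5 min at RT, then acetylcholine was added at 50nM. FDSS fluorescence was read 3 min; 15 concentrations, three runs.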

[12] = target: Muscarinic acetylcholine receptor M1 (Homo sapiens) (UniProt P11229); assay: Cholinergic receptor muscarinic 1 (CHRM1) small molecule agonists, cell-based qHTS assay (AID 1963589); also: nearly all actives have a fitted effect of over 35% in size
How it was run: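 CHO cells stably expressing human CHRM1, seeded 18 h at 37 C/5% CO2, dye-loaded 1 h at 37 C, then given compound in agonist mode; intracellular calcium fluorescence read kinetically at 1 s intervals. Fifteen concentrations, three independent runs.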

[13] = target: Beta-2 adrenergic receptor (Homo sapiens) (UniProt P07550); assay: Adrenergic beta2 receptor (ADRB2) small molecule antagonists, cell-based qHTS assay (AID 1963592); also: series mostly up to about 92 µM; nearly all actives have a fitted effect of over 50% in size
Beta-2 adrenergic receptor (Homo sapiens), sequence (P07550 whole entry, looked up): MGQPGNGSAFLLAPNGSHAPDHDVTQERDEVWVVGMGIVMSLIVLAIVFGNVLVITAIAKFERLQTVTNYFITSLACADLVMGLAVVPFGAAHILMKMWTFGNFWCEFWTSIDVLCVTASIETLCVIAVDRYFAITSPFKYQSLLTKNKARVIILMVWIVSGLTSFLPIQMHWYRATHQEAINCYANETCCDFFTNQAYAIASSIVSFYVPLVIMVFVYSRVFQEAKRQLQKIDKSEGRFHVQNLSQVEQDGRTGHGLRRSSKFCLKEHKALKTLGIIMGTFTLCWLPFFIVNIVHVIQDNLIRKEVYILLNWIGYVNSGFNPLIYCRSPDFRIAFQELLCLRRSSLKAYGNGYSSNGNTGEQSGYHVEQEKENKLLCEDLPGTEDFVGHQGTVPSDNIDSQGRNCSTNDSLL
How it was run: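 Cells (CHO, stable ADRB2 overexpression) incubated 18-20hr at 37C; compounds added from DMSO; agonist mix (1nM isoproterenol, 100uM IBMX, 25uM Ro-20-1724) added; 0.5hr RT; d2-cAMP and anti-cAMP-cryptate added; 1hr RT; 665/615 nm read.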

[14] = target: Beta-2 adrenergic receptor (Homo sapiens) (UniProt P07550); assay: Adrenergic beta2 receptor (ADRB2) small molecule agonists, cell-based qHTS assay (AID 1963593);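 also: CHO cells stably overexpressing human ADRB2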
How it was run: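 CHO cells stably over-expressing ADRB2 were plated overnight at 37C, then dosed with compounds plus a stimulation mix containing 100uM IBMX and 25uM Ro-20-1724 for 0.5hr at room temperature. cAMP was measured by HTRF competition, 1hr.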

[15] = target: D(2) dopamine receptor (Homo sapiens) (UniProt P14416); assay: Dopamine D2 receptor (DRD2) small molecule antagonists, cell-based qHTS assay (AID 1963595; active = well fitted inhibition curve with a large enough effect in the signal ratio in the repeat runs, with a control signal flat; the % refers to the signal ratio)
D(2) dopamine receptor (Homo sapiens), sequence (P14416 whole entry, looked up): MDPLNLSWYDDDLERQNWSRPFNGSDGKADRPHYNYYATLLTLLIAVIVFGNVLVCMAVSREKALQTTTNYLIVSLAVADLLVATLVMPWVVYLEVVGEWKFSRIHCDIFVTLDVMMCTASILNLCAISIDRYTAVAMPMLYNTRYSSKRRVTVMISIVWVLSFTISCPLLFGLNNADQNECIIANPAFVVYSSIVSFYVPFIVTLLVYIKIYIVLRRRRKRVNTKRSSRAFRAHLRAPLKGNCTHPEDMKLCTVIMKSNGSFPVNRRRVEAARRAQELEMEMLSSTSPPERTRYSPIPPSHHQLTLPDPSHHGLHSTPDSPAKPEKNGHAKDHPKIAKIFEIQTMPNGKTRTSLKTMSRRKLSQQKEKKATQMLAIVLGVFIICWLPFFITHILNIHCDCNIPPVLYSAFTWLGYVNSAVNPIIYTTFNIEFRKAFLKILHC
How it was run: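 In this cell-based antagonist screen, compounds act for 10 min at room temperature before a 30 min challenge with 12 nM quinpirole and 200 nM NKH477. cAMP is quantified by HTRF competition in DRD2-HEK293 cells containing 0.1 mM Ro20-1724.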

[16] = cAMP Responsive Elements (CRE) small molecule agonists, cell-based qHTS assay (AID 1963590)
How it was run: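 CRE-bla HEK 293T cells in DMEM with 10% dialyzed FBS, NEAA, pyruvate and 25 mM HEPES were plated 18 h at 37 C/5% CO2, then exposed to compounds in DMSO for 3 h before LiveBLAzer B/G FRET substrate addition.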

[17] = cAMP Responsive Elements (CRE) small molecule antagonists, cell-based qHTS assay (AID 1963591; active = well fitted inhibition curve with a large enough effect in the signal ratio in the repeat runs, not every such curve was filed as active; the % refers to the signal ratio)
How it was run: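 CRE-bla HEK293T cells were plated 18 h at 37 °C/5% CO2, pinned with compound in DMSO, then stimulated with NKH477 at 0.25 uM final for 3 h. LiveBLAzer B/G FRET substrate was added and plates incubated 2 h at room temperature.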

[18] = target: D(2) dopamine receptor (Homo sapiens) (UniProt P14416); assay: Dopamine D2 receptor (DRD2) small molecule agonists, cell-based qHTS assay (AID 1963594); also: nearly all actives have a fitted effect of over 35% in size
How it was run: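 HEK293 cells stably expressing DRD2 were cultured 24 h at 37 C, then given Ro20-1724 (0.1 mM final) and compounds for 10 min at room temperature. NKH477 (200nM) was then added for 30 min. cAMP was read by HTRF.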

Measured: Potency

CCOC(=O)c1ccc(C#Cc2ccc3c(c2)C(C)(C)CCS3)nc1
not listed: [16] | [17] | [18]
inactive: all other assays above

COc1cc2c(cc1OC)[C@@H]1CC(=O)[C@@H](CC(C)C)CN1CC2
not listed: [12] | [13] | [17] | [18]
inactive: all other assays above

Oc1ccc2c(c1)Cc1ccccc1-2
not listed: [14] | [16]
inactive: all other assays above

CC[C@@]1(c2ccccc2)NC(=O)N(C)C1=O
not listed: [12] | [14]
inactive: all other assays above

C=CCCC(=O)O
not listed: [12]
inactive: all other assays above

CCCCC[Si](OCC)(OCC)OCC
not listed: [11]
inactive: all other assays above

Cc1ccc(C(=O)O)cc1[N+](=O)[O-]
not listed: [12] | [14]
inactive: all other assays above

O=C1NC(=O)c2cccc3cccc1c23
not listed: [12] | [16]
inactive: all other assays above
